Measurements as given in PubChem BioAssay AID1159580 (chemical genetic matrix, 2015).
Screen size: about 5,500 compounds; about 2,000 (36%) were called active. Not shown: some 18% with an inconclusive outcome. Cut-off read from the data, not from the text of the source: active = normalized growth mostly below about 0.91 (no sharp cut-off); inconclusive = no clear call, values can overlap the other calls; inactive = mostly above about 0.92. The list shows a part of the results.

Assay: chemical genetic growth profiling, strain panel (AID 1159580);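 note: tested at 20 µM; growth read once vehicle control cultures reached saturation at 30 °C; 1 = growth at the plate median or of vehicle wells; lower values mean less growth of the strain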
Settings: growth OD
[1] = S. cerevisiae deletion strains, locus YAL013W, strain DEP1, hits give low values
[2] = S. cerevisiae deletion strains, locus YDR150W, strain NUM1, hits give low values
[3] = S. cerevisiae deletion strains, locus YHR030C, strain SLT2, hits give low values
[4] = S. cerevisiae deletion strains, locus YJR075W, strain HOC1, hits give low values
[5] = S. cerevisiae deletion strains, locus YPL055C, strain LGE1, hits give low values
[6] = S. cerevisiae deletion strains, locus YPL241C, strain CIN2, hits give low values
[7] = S. cerevisiae deletion strains, locus YHR079C, strain IRE1, hits give low values
[8] = S. cerevisiae deletion strains, locus YJL095W, strain BCK1, hits give low values
[9] = S. cerevisiae deletion strains, locus YJR066W, strain TOR1, hits give low values
[10] = S. cerevisiae deletion strains, locus YLR113W, strain HOG1, hits give low values
[11] = S. cerevisiae deletion strains, locus YNL183C, strain NPR1, hits give low values
[12] = S. cerevisiae deletion strains, locus YOR231W, strain MKK1, hits give low values
[13] = S. cerevisiae deletion strains, locus YPL256C, strain CLN2, hits give low values

Measured: normalized growth

CC(=O)Nc1ccc(S(=O)(=O)NC2Cc3ccccc3C2)cc1
inactive: [1] 1.01 | S. cerevisiae deletion strains, locus YBR229C, strain ROT2, hits give low values 1.01 | S. cerevisiae deletion strains, locus YDL101C, strain DUN1, hits give low values 0.98 | [2] 0.949 | S. cerevisiae deletion strains, locus YEL061C, strain CIN8, hits give low values 1.01 | S. cerevisiae deletion strains, locus YGR078C, strain PAC10, hits give low values 1 | [3] 1.06 | S. cerevisiae deletion strains, locus YHR087W, strain rtc3, hits give low values 1 | S. cerevisiae deletion strains, locus YJR043C, strain POL32, hits give low values 1 | [4] 0.996 | S. cerevisiae deletion strains, locus YKL190W, strain CNB1, hits give low values 1.01 | S. cerevisiae deletion strains, locus YLR039C, strain RIC1, hits give low values 1.04 | S. cerevisiae deletion strains, locus YLR058C, strain SHM2 (second series), hits give low values 1.01 | S. cerevisiae deletion strains, locus YLR085C, strain ARP6, hits give low values 1.05 | S. cerevisiae deletion strains, locus YLR262C, strain YPT6, hits give low values 1.03 | S. cerevisiae deletion strains, locus YML094W, strain GIM5, hits give low values 1.02 | S. cerevisiae deletion strains, locus YMR219W, strain ESC1, hits give low values 1.01 | S. cerevisiae deletion strains, locus YMR263W, strain SAP30, hits give low values 0.994 | S. cerevisiae deletion strains, locus YNL153C, strain GIM3, hits give low values 1.02 | S. cerevisiae deletion strains, locus YNL298W, strain CLA4 (second series), hits give low values 1.04 | S. cerevisiae deletion strains, locus YNL322C, strain KRE1, hits give low values 1.01 | S. cerevisiae deletion strains, locus YNR030W, strain Alg12, hits give low values 1.03 | S. cerevisiae deletion strains, locus YOL006C, strain TOP1, hits give low values 1.08 | [5] 0.966 | [6] 1.02 | S. cerevisiae deletion strains, locus YPR135W, strain CTF4, hits give low values 1.02 | S. cerevisiae strains, strain wild type, hits give low values 1.01

CCCCS(=N)(=O)CCC(N)C(=O)O (stereo unspecified)
inactive: [1] 0.993 | S. cerevisiae deletion strains, locus YAL021C, strain ccr4, hits give low values 0.983 | S. cerevisiae deletion strains, locus YAL026C, strain drs2, hits give low values 1 | S. cerevisiae deletion strains, locus YAL030W, strain snc1, hits give low values 0.997 | S. cerevisiae deletion strains, locus YAL040C, strain CLN3, hits give low values 0.993 | S. cerevisiae deletion strains, locus YBL061C, strain skt5, hits give low values 0.999 | S. cerevisiae deletion strains, locus YBR009C, strain hhf1, hits give low values 1.02 | S. cerevisiae deletion strains, locus YBR023C, strain chs3, hits give low values 0.997 | S. cerevisiae deletion strains, locus YBR171W, strain sec66, hits give low values 0.999 | S. cerevisiae deletion strains, locus YBR231C, strain swc5, hits give low values 0.998 | S. cerevisiae deletion strains, locus YBR279W, strain paf1, hits give low values 0.993 | S. cerevisiae deletion strains, locus YCL011C, strain gbp2, hits give low values 0.988 | S. cerevisiae deletion strains, locus YCL016C, strain dcc1, hits give low values 1 | S. cerevisiae deletion strains, locus YCL061C, strain MRC1 (second series), hits give low values 0.997 | S. cerevisiae deletion strains, locus YCL061C, strain MRC1, hits give low values 0.993 | S. cerevisiae deletion strains, locus YCL069W, strain vba3, hits give low values 0.992 | S. cerevisiae deletion strains, locus YCR088W, strain abp1, hits give low values 0.992 | S. cerevisiae deletion strains, locus YDL005C, strain med2, hits give low values 0.984 | S. cerevisiae deletion strains, locus YDL040C, strain nat1, hits give low values 0.994 | S. cerevisiae deletion strains, locus YDR001C, strain nth1, hits give low values 0.99 | S. cerevisiae deletion strains, locus YDR069C, strain doa4, hits give low values 1.01 | S. cerevisiae deletion strains, locus YDR137W, strain rgp1, hits give low values 0.973 | [2] 1.01 | S. cerevisiae deletion strains, locus YDR159W, strain sac3, hits give low values 1.02 | S. cerevisiae deletion strains, locus YDR195W, strain ref2 0.994 | S. cerevisiae deletion strains, locus YDR297W, strain sur2, hits give low values 0.993 | S. cerevisiae deletion strains, locus YDR334W, strain swr1, hits give low values 0.987 | S. cerevisiae deletion strains, locus YDR335W, strain msn5, hits give low values 0.99 | S. cerevisiae deletion strains, locus YDR363W, strain ESC2, hits give low values 0.992 | S. cerevisiae deletion strains, locus YDR392W, strain spt3, hits give low values 0.976 | S. cerevisiae deletion strains, locus YEL003W, strain gim4, hits give low values 0.994 | S. cerevisiae deletion strains, locus YEL037C, strain rad23, hits give low values 0.99 | S. cerevisiae deletion strains, locus YEL061C, strain CIN8 (second series), hits give low values 0.99 | S. cerevisiae deletion strains, locus YER002W, strain NOP16, hits give low values 0.979 | S. cerevisiae deletion strains, locus YER015W, strain faa2, hits give low values 0.996 | S. cerevisiae deletion strains, locus YER016W, strain bim1, hits give low values 0.996 | S. cerevisiae deletion strains, locus YER111C, strain swi4, hits give low values 0.983 | S. cerevisiae deletion strains, locus YER155C, strain BEM2 (second series), hits give low values 1.01 | S. cerevisiae deletion strains, locus YFR010W, strain ubp6, hits give low values 0.999 | S. cerevisiae deletion strains, locus YGL167C, strain pmr1, hits give low values 1 | S. cerevisiae deletion strains, locus YGL173C, strain kem1, hits give low values 1 | S. cerevisiae deletion strains, locus YGL227W, strain vid30, hits give low values 0.984 | S. cerevisiae deletion strains, locus YGL240W, strain doc1, hits give low values 1.01 | S. cerevisiae deletion strains, locus YGL253W, strain hxk2, hits give low values 1 | S. cerevisiae deletion strains, locus YGR229C, strain SMI1, hits give low values 0.955 | S. cerevisiae deletion strains, locus YHR013C, strain ard1, hits give low values 0.979 | S. cerevisiae deletion strains, locus YHR027C, strain rpn1, hits give low values 0.99 | [3] 0.981 | [7] 0.98 | S. cerevisiae deletion strains, locus YHR142W, strain chs7, hits give low values 0.979 | S. cerevisiae deletion strains, locus YJL092W, strain hpr5, hits give low values 1 | S. cerevisiae deletion strains, locus YJL095W, strain BCK1 (second series), hits give low values 0.995 | [8] 0.983 | S. cerevisiae deletion strains, locus YJL115W, strain asf1, hits give low values 0.996 | S. cerevisiae deletion strains, locus YJL129C, strain trk1, hits give low values 0.986 | S. cerevisiae deletion strains, locus YJL154C, strain vps35, hits give low values 0.993 | S. cerevisiae deletion strains, locus YJL164C, strain tpk1, hits give low values 0.996 | S. cerevisiae deletion strains, locus YJL166W, strain qcr8, hits give low values 1 | S. cerevisiae deletion strains, locus YJL187C, strain SWE1, hits give low values 0.994 | [9] 0.9 | [4] 1 | S. cerevisiae deletion strains, locus YKL160W, strain elf1, hits give low values 0.997 | S. cerevisiae deletion strains, locus YKR026C, strain gcn3, hits give low values 0.986 | S. cerevisiae deletion strains, locus YKR091W, strain srl3, hits give low values 0.988 | S. cerevisiae deletion strains, locus YLL001W, strain dnm1, hits give low values 0.993 | S. cerevisiae deletion strains, locus YLL026W, hits give low values 0.993 | S. cerevisiae deletion strains, locus YLL041C, strain sdh2, hits give low values 0.988 | S. cerevisiae deletion strains, locus YLR027C, strain aat2, hits give low values 0.993 | [10] 0.99 | S. cerevisiae deletion strains, locus YLR221C, strain rsa3, hits give low values 0.986 | S. cerevisiae deletion strains, locus YLR258W, strain gsy2, hits give low values 1 | S. cerevisiae deletion strains, locus YLR262C, strain YPT6 (second series), hits give low values 0.998 | S. cerevisiae deletion strains, locus YLR320W, strain mms22, hits give low values 0.99 | S. cerevisiae deletion strains, locus YLR342W, strain FKS1, hits give low values 0.993 | S. cerevisiae deletion strains, locus YLR357W, strain rsc2, hits give low values 1 | S. cerevisiae deletion strains, locus YLR370C, strain arc18, hits give low values 0.99 | S. cerevisiae deletion strains, locus YLR384C, strain iki3, hits give low values 1.01 | S. cerevisiae deletion strains, locus YML120C, strain ndi1, hits give low values 0.983 | S. cerevisiae deletion strains, locus YMR058W, strain fet3, hits give low values 0.999 | S. cerevisiae deletion strains, locus YMR125W, strain sto1, hits give low values 0.99 | S. cerevisiae deletion strains, locus YMR129W, hits give low values 0.959 | S. cerevisiae deletion strains, locus YMR205C, strain PFK2, hits give low values 1.02 | S. cerevisiae deletion strains, locus YMR231W, strain pep5, hits give low values 0.997 | S. cerevisiae deletion strains, locus YMR307W, strain GAS1, hits give low values 1.01 | S. cerevisiae deletion strains, locus YNL071W, strain lat1, hits give low values 0.982 | S. cerevisiae deletion strains, locus YNL128W, strain TEP1, hits give low values 0.991 | S. cerevisiae deletion strains, locus YNL175C, strain NOP13, hits give low values 0.97 | [11] 0.929 | S. cerevisiae deletion strains, locus YNL197C, strain WHI3, hits give low values 0.94 | S. cerevisiae deletion strains, locus YNL209W, strain ssb2, hits give low values 0.991 | S. cerevisiae deletion strains, locus YNL224C, strain SQS1, hits give low values 0.986 | S. cerevisiae deletion strains, locus YNL248C, strain rpa49, hits give low values 0.991 | S. cerevisiae deletion strains, locus YNL322C, strain KRE1 (second series), hits give low values 0.998 | S. cerevisiae deletion strains, locus YNR049C, strain mso1, hits give low values 0.994 | S. cerevisiae deletion strains, locus YOR001W, strain rrp6, hits give low values 0.974 | S. cerevisiae deletion strains, locus YOR070C, strain gyp1, hits give low values 0.99 | S. cerevisiae deletion strains, locus YOR080W, strain dia2, hits give low values 0.99 | S. cerevisiae deletion strains, locus YOR083W, strain WHI5 (second series), hits give low values 0.95 | S. cerevisiae deletion strains, locus YOR083W, strain WHI5, hits give low values 1 | S. cerevisiae deletion strains, locus YOR106W, strain vam3, hits give low values 1.01 | [12] 0.988 | S. cerevisiae deletion strains, locus YOR265W, strain rbl2, hits give low values 0.989 | S. cerevisiae deletion strains, locus YOR270C, strain vph1, hits give low values 0.99 | S. cerevisiae deletion strains, locus YOR290C, strain snf2, hits give low values 0.949 | S. cerevisiae deletion strains, locus YPL051W, strain arl3, hits give low values 0.992 | [5] 0.999 | S. cerevisiae deletion strains, locus YPL078C, strain atp4, hits give low values 0.994 | S. cerevisiae deletion strains, locus YPL106C, strain sse1, hits give low values 0.991 | S. cerevisiae deletion strains, locus YPL240C, strain hsp82, hits give low values 0.998 | [6] 0.998 | [13] 0.988

CCSCCC(N)C(=O)O (stereo unspecified)
inactive: [3] 1.06 | [7] 1.05 | [8] 1.04 | [9] 1.01 | [10] 1.04 | [11] 1.02 | [12] 1.03 | [13] 1.05
